Results from PubChem BioAssay (NCATS).
“And” between values parts separate entries of the source, which are not always exact repeats. Identical values can stand only once. Records with an inconclusive call do not appear. The source made the active and inactive calls. Calls follow the shape of the dose curve; as a rule, active = well fitted curve in the direction sought with a large enough effect; inconclusive = small, poorly fitted or top-dose-only effect, or another doubt; inactive = no such curve, though single readings can be large; an effect the other way counts as inactive or inconclusive.

Tests used:
[1] = Viability qHTS for spleen associated tyrosine kinase inhibitor (SYKi) drug resistant MV4-11 cells (AID 1963824); details: SYKi-resistant MV4-11 viability, CellTiter-Glo, 72 h; series mostly up to 45 µM; also: nearly all actives have a fitted effect of over 35% in size; also: potency is read from the fitted curve at half-maximal effect
Method in brief: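 SYK inhibitor-resistant MV4-11 AML cells, 500 per well, added to predispensed compounds and incubated 72 hr at 37 C, 5% CO2. Viability measured by CellTiter-Glo luminescence after 10 min at room temperature.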

[2] = Quantitative highthroughput screen to assess conditional lethalithy of NOMO1 cells grown in RPMI1640 with untreated serum (RPMI+s) (AID 1963876); details: NOMO1 AML cells in RPMI+serum, CellTiter-Glo viability, 48 h; series mostly up to 45.8 µM; also: nearly all actives have a fitted effect of over 35% in size; also: potency is read from the fitted curve at half-maximal effect;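 as to Viability: 100% = DMSO wells and 0% = empty wells without cells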
Method in brief: (§1)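 Each medium arm—HPLM with 10% dialyzed FBS, or RPMI1640 with 5 mM glucose and 10% untreated or dialyzed FBS—was screened against an 11-point, 3-fold compound titration for 48 h at 37 °C, with CellTiter-Glo luminescence as endpoint.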

[3] = Quantitative highthroughput screen to assess conditional lethalithy of NOMO1 cells grown in RPMI1640 with dialyzed fetal bovine serum (RPMI+ds) (AID 1963877); details: NOMO1 in RPMI+dialyzed FBS viability, ATP luminescence, 48 h; series mostly up to 45.8 µM; also: nearly all actives have a fitted effect of over 30% in size; also: potency is read from the fitted curve at half-maximal effect;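 as to Viability: 100% = DMSO control wells and 0% = empty wells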
Method in brief: as §1

[4] = Quantitative highthroughput screen to assess conditional lethalithy of NOMO1 cells grown in Human Plasma-Like Medium with dialyzed fetal bovine serum (HPLM+ds) (AID 1963878); details: NOMO1 AML cells in HPLM+ds, CellTiter-Glo viability, 48 h; series mostly up to 45.8 µM; also: nearly all actives have a fitted effect of over 35% in size; also: potency is read from the fitted curve at half-maximal effect;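 as to Viability: 100% = DMSO wells and 0% = empty wells on each plate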
Method in brief: as §1

[5] = Quantitative highthroughput screen to assess conditional lethalithy of P12 Ichikawa cells grown in Human Plasma-Like Medium with dialyzed fetal bovine serum (HPLM+ds) (AID 1963879); details: ATP luminescence, 48 h; Potency: viability; series mostly up to 45.8 µM; also: nearly all actives have a fitted effect of over 35% in size; also: potency is read from the fitted curve at half-maximal effect
Method in brief: as §1

[6] = Quantitative highthroughput screen to assess conditional lethalithy of P12 Ichikawa cells grown in RPMI1640 with dialyzed fetal bovine serum (RPMI+ds) (AID 1963880); details: ATP luminescence, 48 h; Potency: P12-Ichikawa viability; series mostly up to 45.8 µM; also: nearly all actives have a fitted effect of over 35% in size; also: potency is read from the fitted curve at half-maximal effect;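 as to Viability: 100% = DMSO wells and 0% = empty wells on each plate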
Method in brief: as §1

[7] = Quantitative highthroughput screen to assess conditional lethalithy of P12 Ichikawa cells grown in RPMI1640 with untreated serum (RPMI+s) (AID 1963881); details: ATP luminescence, 48 h; Potency: viability; series mostly up to 45.8 µM; also: nearly all actives have a fitted effect of over 35% in size; also: potency is read from the fitted curve at half-maximal effect;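 as to Viability: 100% = DMSO wells and 0% = empty wells without cells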
Method in brief: as §1

[8] = Quantitative highthroughput screen to assess conditional lethalithy of SEM cells grown in Human Plasma-Like Medium with dialyzed fetal bovine serum (HPLM+ds) (AID 1963882); details: SEM B-ALL cells in HPLM+ds, CellTiter-Glo viability, 48 h; series mostly up to 45.8 µM; also: nearly all actives have a fitted effect of over 35% in size
Method in brief: as §1

[9] = Quantitative highthroughput screen to assess conditional lethalithy of SEM cells grown in RPMI1640 with unreated serum (RPMI+s) (AID 1963883); details: SEM B-ALL cells, CellTiter-Glo viability, 48 h; series mostly up to 45.8 µM
Method in brief: as §1

[10] = Quantitative highthroughput screen to assess conditional lethalithy of SEM cells grown in RPMI1640 with dialyzed fetal bovine serum (RPMI+ds) (AID 1963884); details: SEM B-ALL cells, RPMI+dialyzed FBS, CellTiter-Glo viability, 48 h; series mostly up to 45.8 µM
Method in brief: as §1

[11] = Cellular viability qHTS for adrenocortical cancer (ACC) cell line SW-13 (AID 1963989); details: SW-13 ACC cells viability, CellTiter-Glo, 48 h; activity (max response): active compounds read low;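 also: cells grown in serum-free medium with ITS supplement; % is scaled to controls: 0 for no effect and ±100 for the full control effect; nearly all actives have a fitted effect of over 65% in size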
Method in brief: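 Here, serum-free SW-13 cultures were dosed up to 46 uM. Following 48 h, ATP-dependent luminescence (CellTiter-Glo) reported viable cells, and logistic modeling produced IC50 values.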

[12] = Cellular viability qHTS for adrenocortical cancer (ACC) cell line NCI-H295R (AID 1963990); details: CellTiter-Glo ATP luminescence, 48 h; series mostly up to 46.1 µM; also: nearly all actives have a fitted effect of over 60% in size; also: potency is read from the fitted curve at half-maximal effect;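 as to activity change, negative = viability loss: 0% = DMSO only wells and -100% = full killing with cytotoxic reference compound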
Method in brief: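 Viability of NCI-H295R after 48 h of treatment (final up to 46 uM) measured through cellular ATP luminescence.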

[2H]C([2H])([2H])C(OC(=O)[C@H](C)N[P@](=O)(OC[C@H]1O[C@@H](n2ccc(=O)[nH]c2=O)[C@](C)(F)[C@@H]1O)Oc1ccccc1)C([2H])([2H])[2H]
active: Potency [1] 9.2 µM

C[C@]12CC[C@H](O)CC1=CCC1C2CC[C@]2(C)C(n3cnc4ccccc43)=CCC12 (stereo partly drawn)
active: Potency [1] 7.42 µM
inactive: Potency [2] | Potency [3] | Potency [4] | Potency [5] | Potency [6] | Potency [7] | Potency [8] | Potency [9] | Potency [10] | activity (max response) [11] -10.3% | Potency [12]

CC(C)c1onc(-c2c(Cl)cccc2Cl)c1COc1ccc(/C=C/c2cccc(C(=O)O)c2)c(Cl)c1
active: Potency [1] 14.8 µM

OCc1ccc(-c2nn(Cc3ccccc3)c3ccccc23)o1
inactive: Potency [5]
active: Potency [1] 4.68 µM | Potency [2] 13.2 µM | Potency [3] 16.6 µM | Potency [4] 16.6 µM

CNc1cc2[nH]c(=O)n(-c3ccc(NC(=O)NS(=O)(=O)c4ccc(Cl)s4)cc3)c(=O)c2cc1F
inactive: Potency [1]

O=c1cc(-c2ccc(O)c(O)c2)oc2cc(O)cc(O)c12
active: Potency [1] 7.42 µM
inactive: Potency [2] | Potency [3] | Potency [4] | Potency [5] | Potency [6] | Potency [7] | Potency [8] | Potency [9] | Potency [10] | Potency [12]

COc1cccc(-c2cc(=O)c3ccccc3o2)c1N
active: Potency [1] 18.4 µM
inactive: Potency [2] | Potency [3] | Potency [4] | Potency [5] | Potency [6] | Potency [7] | Potency [8] | Potency [10] | activity (max response) [11] 0.813% | Potency [12]

CC(C)C(=O)Oc1ccc(CO)cc1[C@H](CCN(C(C)C)C(C)C)c1ccccc1
inactive: Potency [1] | Potency [2] | Potency [3] | Potency [4] | Potency [5] | Potency [6]

Nc1nccc(-c2ccc3noc(-c4ccc(Cl)cc4)c3c2)n1
active: Potency [1] 8.33 µM
inactive: Potency [2] | Potency [3] | Potency [4] | Potency [5] | Potency [6] | Potency [7] | Potency [8] | Potency [9] | Potency [10] | activity (max response) [11] -6.01% | Potency [12]

CC(C)(C)c1ccc(S(=O)(=O)NCc2ccc(C(=O)Nc3cccnc3)cc2)cc1
active: Potency [1] 0.231 µM

Nc1ncnc2c1ncn2[C@@H]1O[C@H](CO)[C@@H](O)[C@@H]1O
active: Potency [2] 9.35 µM | Potency [3] 8.33 µM | Potency [4] 5.9 µM | Potency [5] 7.43 µM | Potency [6] 14.8 µM | Potency [7] 6.62 µM
inactive: Potency [1] | Potency [8] | Potency [10] | activity (max response) [11] -11.9%

CC(C)Oc1ccc2c(=O)c(-c3ccccc3)coc2c1
inactive: Potency [2] | Potency [3] | Potency [4] | Potency [5] | Potency [6] | Potency [7] | Potency [8] | Potency [9] | activity (max response) [11] -5.36% and 3.78% | Potency [12]
active: Potency [1] 10.6 µM

Cn1cc(C[C@@H](N)C(=O)O)c2ccccc21
inactive: viability, % of control [1] 75.4% [at 9.25 µM] | Potency [2] | Potency [3] | Potency [4] | Potency [5] | Potency [6] | Potency [7] | Potency [8] | Potency [10] | activity (max response) [11] -6.77% | activity change, negative = viability loss [12] -13.9% [at 9.17 µM]

COc1ccc(Cc2ccc(NC(N)=O)cc2)cc1-c1cccc(Cl)c1
active: Potency [1] 18.6 µM | Potency [12] 28.2 µM
inactive: Potency [2] | Potency [3] | Potency [4] | Potency [5] | Potency [6] | Potency [7] | Potency [8] | Potency [9]
